# Assay results: PubChem BioAssay (Tox21)
# Inconclusive results are not listed. Values without a mark were called inactive. Activity calls are given as the source filed them. The call rests on the fitted dose curve; in most records, active means well fitted activation curve with a large enough effect in the repeat runs; inconclusive means weak or mixed curves, or effect the other way; inactive means no such curve, though single readings can be large or run the other way.
# Test: qHTS assay to identify small molecule agonists of the estrogen related receptor signaling pathway with the pleiotropic PPARgamma coactivator (PGC) from Tox21 10K library (AID 1224842); further: nearly all actives have a fitted effect of over 15% in size
# Settings: PGC/ERR reporter cell line, luciferase ONE-Glo, 18 h; series mostly up to 92.4 µM; activation: at the top concentration
# Text: National Center for Advancing Translational Sciences [NCATS] NIH Chemical Genomics Center [NCGC] U.S. Environmental Protection Agency [EPA] National Institutes of Environmental Health Sciences [NIEHS] National Toxicology Program [NTP] Assay overview: Estrogen related receptors (ERRs), the first orphan nuclear receptors discovered, play an important role in the control of cellular energy metabolism. ERRs are required for high-energy production in response to the environmental challenges. The pleiotropic PPARgamma coactivator (PGC) is a major partner of ERR and a key regulator in energy homeostasis. Together they have been implicated in the etiology of metabolic disorders such as Type 2 diabetes and metabolic syndrome. ERR-alpha was also identified as an adverse marker for breast cancer progression; ERR-alpha-positive tumors have a poor prognosis. To screen and to identify environmental compounds that perturb the PGC/ERR signaling pathways could provide valuable information for potential therapeutic or preventive measures in the treatment of metabolic disease. For identifying PGC/ERR agonists, PGC/ERR cell line (provided by NTP) has been used to screen Tox21 10K library.
# Assay Protocol Summary: The PGC/ERR cells were dispensed at 2,000 cells/5 ul/well in 1536-well white plates using a Multidrop dispenser. After the assay plates were incubated at a 37 C/5% CO2 incubator for 6 hours, 23 nL of compounds dissolved in DMSO, positive and negative controls or DMSO only was transferred to the assay plate by a pin tool. The plates were incubated at 37 C for 18 hours. 4 ul/well of One-Glo reagent was added into the assay plates using a Flying Reagent Dispenser. After 30-minute incubation at room temperature, the luminescence intensity in the plates was measured using a ViewLux plate reader.
# On the % scale 0 is the no-effect control and ±100 the full control effect.
Structure (SMILES),outcome,activation
COC(=O)c1ccccc1N,inactive,–
Nc1ccc(Oc2ccc(N)cc2)cc1,inactive,–
CC(C)NC(=O)N1CC(=O)N(c2cc(Cl)cc(Cl)c2)C1=O,inactive,–
CN(C)CCO,inactive,–
Clc1cccc(Cl)c1Cl,inactive,–
Cn1cc(-c2ccccc2)c(=O)c(-c2cccc(C(F)(F)F)c2)c1,inactive,–
Nc1ccccc1C(=O)O,inactive,–
CC1OC(C)OC(C)O1 (stereo not drawn),inactive,–
O=c1[nH]c(=O)[nH]c(=O)[nH]1,inactive,–
O=C(NC(=O)c1c(F)cccc1F)Nc1cc(Cl)c(OC(F)(F)C(F)C(F)(F)F)cc1Cl (stereo not drawn),inactive,–
COC(=O)NS(=O)(=O)c1ccc(N)cc1,inactive,–
CC(C#N)CCC#N (stereo not drawn),inactive,–
O=c1ccc(=O)[nH][nH]1,inactive,–
CC(C)C1(C)N=C(c2nc3ccccc3cc2C(=O)O)NC1=O (stereo not drawn),inactive,–
O=[N+]([O-])c1ccccc1,inactive,–
OC(O)C(Cl)(Cl)Cl,inactive,–
CC(C)(C)C(O)(CCc1ccc(Cl)cc1)Cn1cncn1 (stereo not drawn),inactive,–
CON(C)C(=O)Nc1ccc(Cl)c(Cl)c1,–,2.88%
CC(C)OC(=O)Nc1cccc(Cl)c1,inactive,–

Structure (SMILES),outcome,activation
CC(C)OC(=O)Nc1ccccc1,inactive,–
CC(C)N1C(=O)c2ccccc2NS1(=O)=O,inactive,–
CCCCOC(=O)c1ccccc1C(=O)OCCCC,inactive,–
BrCCBr,inactive,–
CC(=O)C=C(C)C,inactive,–
CN(N=O)c1ccccc1,inactive,–
Cc1ccc(N)cc1N,–,5.95%
O=[N+]([O-])c1ccc(Oc2ccc(Cl)cc2Cl)cc1,inactive,–
CCOC(=O)c1ccccc1C(=O)OCC,inactive,–
ClCCBr,inactive,–
CN=C=S,inactive,–
CCC[CH2][Sn]([Cl])([Cl])[Cl],inactive,–
COc1ccc2c3c1O[C@H]1[C@@H](O)C=C[C@H]4[C@@H](C2)N(C)CC[C@@]341,inactive,–
CCc1cccc(C)c1N(C(=O)CCl)C(C)COC (stereo not drawn),inactive,–
CCC(C)(CC)c1cc(NC(=O)c2c(OC)cccc2OC)on1,inactive,–
COC(=O)c1ccccc1C(=O)OC,–,-8.6%
CC(C)(C)OOC(C)(C)C,inactive,–
COCCl,inactive,–
CNC(=O)Oc1ccccc1OC(C)C,inactive,–
